# Compounds with a hit are over-represented: about 19% of the library has one in this group of screens.
# HT1080 IDH1KD tx: kills HT-1080 cells with IDH1 knockdown; HT-1080 IDH1 knockdown viability, ATP luminescence, 48 h; Potency, µM (series often up to 46.1 µM), usual class: cytotoxic; 2% of 360,000 active; AID 686971
#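 Using the IDH1-knockdown HT-1080 line run in the same batch and compound series as the NT line, viability after 48 h at 37 °C was determined by CellTiter-Glo luminescence and expressed as % activity.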
# HT1080NT lethal: kills 2HG-producing HT-1080-NT fibrosarcoma cells; HT-1080-NT fibrosarcoma viability, CellTiter-Glo ATP luminescence, 48 h; Potency, µM (highest dose often 46.1 µM), actives largely listed as cytotoxic; 1.6% of 360,000 active;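 note: NT is the 2HG producing partner of a matched IDH1 knockdown line; nearly all actives have a fitted effect of over 55% in size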
#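 Luminescent CellTiter-Glo readout after 48 hours of compound exposure at 37 degrees C defined viability of HT-1080-NT cells. Activity was normalized to DMSO wells and cell-free media wells; concentration-response curves were fitted and assigned curve classes.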
# IL-1B inflam inh: inflammasome signaling inhibition, IL-1 beta readout | THP-1 LPS/ATP IL-1B secretion, AlphaLISA, 16 h; active compounds read low | activity change, % at 57.5 µM | 4.7% of 360,000 active; in the data active = activity change below about -50%; inconclusive = mostly about -30% to -49%
#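 THP-1 cells pretreated 1 hr with compounds (up to 57.5 uM final), then stimulated with LPS (250 ng/mL final) plus ATP (1.25 mM final); secreted IL-1B measured by AlphaLISA after 16 hr, decreased signal indicating inhibition.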
# TDP1 cell CPT: growth inhibition of DT40 Tdp1-/-;hTDP1 cells with camptothecin (screen for TDP1 inhibitors); chicken DT40 Tdp1-/-;hTDP1 cells + 20 nM CPT, ATP luminescence, 48 h; Potency, µM (series often up to 46.2 µM), usual class: inhibitors; 12% of 420,000 active; AID 686979; note: nearly all actives have a fitted effect of over 55% in size
#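 Cell growth measured by CellTiter-Glo luminescence after a minimum 48 h, 37 C compound exposure with 20 nM CPT in Tdp1-knockout DT40 cells stably expressing hTDP1, seeded 400/well; qHTS titration format.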
# DT40 TDP1 no CPT: qHTS for Inhibitors of human tyrosyl-DNA phosphodiesterase 1 (TDP1): qHTS in cells in absence of CPT. DT40 Tdp1-/- hTDP1 cells, no CPT, ATP luminescence, 48 h. Potency, µM (series often up to 46.2 µM), usual class: inhibitors. 15% of 420,000 active; note: nearly all actives have a fitted effect of over 55% in size
#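 Stably hTDP1-transfected Tdp1-null chicken DT40 cells were treated with library compounds minus camptothecin and grown for at least 48 hr at 37 °C, after which cellular ATP was quantified by luminescence.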
# ELG1 DNA repair: inhibitors of ELG1-dependent DNA repair in HEK293T cells | AID 504467 | 2.3% of 330,000 active | HEK293T ELG1-luciferase reporter, luminescence, 16 h; DNA damage induced by 5-fluorouridine | Potency, µM (series often up to 46.1 µM), actives largely listed as inhibitors; note: nearly all actives have a fitted effect of over 55% in size
#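 DMSO vehicle served as the neutral condition. Each well held 2,000 cells given 5-fluorouridine plus compound; after 16 hr at 37 °C/5% CO2, ONE-Glo was added and luciferase measured 30 min later.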
# A number is an active result; i = inactive; ? = inconclusive; nt = no result shown; ! = a repeat was not active. Unless noted, calls come from the whole dose curve; as a rule, active = well fitted curve in the direction sought with a large enough effect; inconclusive = small, poorly fitted or top-dose-only effect, or another doubt; inactive = no such curve, though single readings can be large; an effect the other way counts as inactive or inconclusive.
SMILES,HT1080 IDH1KD tx,HT1080NT lethal,IL-1B inflam inh,TDP1 cell CPT,DT40 TDP1 no CPT,ELG1 DNA repair
CCOC(=O)Cc1csc(NC(=O)CSc2nc(=O)[nH]c3c2CCC3)n1,i,i,-90,i,i,i
CN(C)CCN(C(=O)c1ccc2c(c1)CCCC2)c1nc2cc3c(cc2s1)OCCO3,i,i,-58,?,29µM,?
Cc1ccccc1CS(=O)(=O)Cc1ccc(C(=O)NCc2ccco2)o1,i,i,i,i,?,i
CC(C)(C)NC(=O)C1(C)CCC(=O)N1CCCn1ccnc1 (stereo not drawn),i,i,i,i,?,nt
Cc1cccc(Cn2c(CN3CCC(C(=O)NC(C)C)CC3)cc3ccccc32)c1,nt,nt,nt,?,23µM,nt
COc1cc2nc(N(C)C)nc(N)c2cc1OC,?,i,i,?,26µM,i
O=C(C1CC1)N1CCc2cc(S(=O)(=O)N3CCOCC3)ccc21,i,i,i,i,i,i
O=C1CCCN2N=C(SCC(=O)Nc3cccc(C(F)(F)F)c3)SC2=N1,?,i,i,4.6µM,5.2µM,i
O=C(Nc1ccccc1N1CCCC1)c1ccc(Br)o1,i,i,i,?,?,i
CC(C)Cn1cnc2c(SCc3ccccc3Cl)nc(N)nc21,?,i,?,?,?,nt
CCOC(=O)N1CCN(C2=C(NS(=O)(=O)c3ccc(Br)cc3)C(=O)c3ccccc3C2=O)CC1,?,i,i,12µM,16µM,nt
COc1ccc(CNC(=O)c2cc3cc4ccc(C)cc4nc3o2)cc1,nt,nt,nt,?,23µM,nt
COc1cccc(Cn2c(=O)c(-c3cccs3)nc3cnc(N4CCOCC4)nc32)c1,nt,nt,nt,i,i,nt
CC(C)(C)c1ccc(CN2N=Nc3ccccc3S2(=O)=O)cc1,?,?,i,5.8µM,7.3µM,?
CC(=O)[C@@H]1[C@@H](C)N(Cc2ccccc2)C(=O)N[C@H]1c1ccccc1,i,i,i,i,i,nt
COc1cc(NC(=O)c2ccco2)c(C(=O)O)cc1OC,i,i,i,i,i,i
COc1ccc(/C=C/c2nnc(NC(=O)CC(C)C)s2)cc1,i,?,i,?,?,i
Cc1nc(SCc2ccc(F)cc2)c2oc3ccccc3c2n1,i,i,i,i,i,?
CC(C)N1CCOC1c1ccccc1 (stereo not drawn),i,i,i,?,?,nt
COc1ccc(-c2nnc(CSc3nc4ccccc4c(=O)n3CC(C)C)o2)cc1OC,?,?,i,?,16µM,?
CCN(CC)C(=O)COc1ccc2oc(C)c(C(=O)OC(C)C)c2c1,i,i,i,?,16µM,?
O=C(OCC(=O)c1c[nH]c2ccccc12)c1ccc(F)c(S(=O)(=O)N2CCOCC2)c1,i,i,i,i,?,nt
CC(=O)N1CCc2c(sc3c2c(=O)n(CCc2ccccc2)c(=O)n3Cc2ccccc2C)C1,nt,nt,nt,15µM,16µM,nt
O=C(NCCCn1ccnc1)c1cccc(S(=O)(=O)NCc2ccccc2)c1,i,?,i,i,i,?
C[C@@H]1CN([C@@H](C)CO)S(=O)(=O)c2ccc(/C=C/c3ccccc3)cc2O[C@@H]1CN(C)Cc1ccc(C(=O)O)cc1,i,i,i,16.4µM,20.6µM,nt
SMILES,HT1080 IDH1KD tx,HT1080NT lethal,IL-1B inflam inh,TDP1 cell CPT,DT40 TDP1 no CPT,ELG1 DNA repair
Cc1ncc(C[n+]2csc(CCOC(=O)CC34CC5CC(CC(C5)C3)C4)c2C)c(N)n1,i,i,i,?,?,i
CC(=O)N1CCSc2ccc(S(=O)(=O)NCCc3cccc(C)c3)cc21,i,i,-80,21µM,10µM,?
Cc1ccc(Nc2ncnc3c2nc2n3CCCC2)c(Br)c1,nt,nt,nt,?,i,nt
NCCNC(=O)c1ccc(Cl)cn1,nt,nt,nt,i,i,nt
COc1ccc([C@@H]2CC=C(C(=O)O)CN2S(=O)(=O)c2ccc(C)cc2)cc1OC,i,i,i,i,i,i
O=C1C(=O)N(CCS(=O)(=O)c2ccccc2)c2ccc(F)cc21,i,i,i,21µM,?,i
Cc1noc(C)c1-c1ccc2ncnc(NCc3cccnc3)c2c1,nt,nt,nt,9.2µM,?,nt
Cc1cccc(N2CCN(C(=O)C3CCC(=O)N(C4CC4)C3)CC2)c1C (stereo not drawn),i,i,i,16µM,?,i
CC(C)(C)n1nnnc1C(c1ccc(F)cc1)N(Cc1ccc(F)cc1)Cc1ccco1 (stereo not drawn),i,i,i,?,?,i
CCOC(=O)c1cnc2c(OC)cccc2c1Oc1ccccc1,i,i,i,i,i,i
CCN(C(=O)COC(=O)CCC(=O)c1ccc(Cl)cc1)c1c(N)n(Cc2ccccc2)c(=O)[nH]c1=O,i,i,i,18µM,23µM,nt
CCOC(=O)C1CCCCN1C(=O)/C(=C/c1ccc(OC)cc1)c1ccc(OC)c(OC)c1 (stereo not drawn),i,i,i,18µM,?,18µM
COC(=O)C1N[C@@H]([C@@H](NC(=O)COc2ccccc2)C(=O)NCc2ccccc2)SC1(C)C (stereo partly drawn),i,i,i,?,20µM!,nt
CCCCCn1cc2c(c1-c1ccccc1Br)c(=O)n(C)c(=O)n2C,nt,nt,nt,12µM,12µM,nt
COc1ccc(CCN2C(=O)CN(C3CCCCCC3)C(=O)C2c2ccc(C)cc2)cc1OC (stereo not drawn),nt,nt,nt,?,23µM,nt
CNC(=O)NC(=O)C(C)OC(=O)c1c2c(nc3ccccc13)/C(=C/c1cccs1)CC2 (stereo not drawn),i,i,i,21µM,18µM,9.2µM
CCc1ccc(-n2nc(C)c3c(C)cc(=O)n(CC(=O)Nc4ccc(OC)c(OC)c4)c32)cc1,nt,nt,nt,i,i,nt
O=C(CBr)N1CCc2ccccc2C(c2ccccc2)C1 (stereo not drawn),21µM,26µM,i,2.6µM,2.6µM,i
COC(=O)c1c(NC(=O)c2cc(=O)c3ccc(C)c(C)c3o2)sc2c1CCCC2,nt,nt,nt,i,i,nt
CCOc1ccc2nc(N(CCN(C)C)C(=O)c3ccc4c(c3)CCCC4)sc2c1,i,i,-65,?,?,i

# High-throughput results: PubChem, National Center for Advancing Translational Sciences (NCATS)
